From PubChem BioAssay (EPA / NIEHS) come the findings set out here.

Calls of active or inactive are those of the source. How the source made its calls: active means hit-call score of the fitted dose curve at least 0.9, where 1 is the maximum; inactive means score below 0.9.

Details in all cases: mRNA level, 48 h; actives raise or lower the signal
Read-out in one test: MYC, MYC (gene 4609)
In words: LTEA_HepaRG_MYC: Life Technologies and Expression Analysis (LTEA) Assay for MYC using HepaRG (AID 2283518). A digest of the protocol: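 Differentiated HepaRG cells exposed 48 h in serum-free induction medium to 8 concentrations (top 100 uM, half-log steps; 0.5% DMSO), duplicate. MYC mRNA measured by Fluidigm qRT-PCR, normalized to ACTB, GAPDH, POLR2A; bidirectional fit versus DMSO.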

Read-out in test [1]: matrix metalloproteinase-3 (MMP3), MMP3 (gene 4314)
In words: LTEA_HepaRG_MMP3: Life Technologies and Expression Analysis (LTEA) Assay for matrix metalloproteinase-3 (MMP3) using HepaRG (AID 2283519). A digest of the protocol:
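HepaRG, human; 48 h dosing, 8 conc. (max 100 uM, half-log), duplicate, 0.5% DMSO. Readout: MMP3 transcript by Fluidigm TaqMan qRT-PCR, ACTB/GAPDH/POLR2A-normalised. Gain or loss fitted vs DMSO.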

Read-out in test [2]: Paternally Expressed 10 (PEG10), PEG10 (gene 23089)
The experiment in a line: LTEA_HepaRG_PEG10: Life Technologies and Expression Analysis (LTEA) Assay for Paternally Expressed 10 (PEG10) using HepaRG (AID 2283520). In a few lines:
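HepaRG, 48 h post-plating → serum-free induction medium → 48 h chemical exposure (duplicate, 8-pt, max 100 uM, half-log, 0.5% DMSO) → lysis in RLT → TaqMan qRT-PCR for PEG10, ACTB/GAPDH/POLR2A normalisation.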

Read-out in test [3]: Nuclear factor NF-kappa-B p105 subunit (Homo sapiens) (UniProt P19838)
The experiment in a line: LTEA_HepaRG_NFKB1: Life Technologies and Expression Analysis (LTEA) Assay for Nuclear Factor Kappa B Subunit 1 (NFKB1) using HepaRG (AID 2283521). A digest of the protocol: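 NFKB1 transcript was measured by TaqMan qRT-PCR on Fluidigm arrays, normalised to three housekeeping genes and fitted in both directions against 0.5% DMSO. HepaRG cells were dosed in duplicate for 48 h in serum-free induction medium, eight half-log steps from 100 uM.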

Read-out in test [4]: Protein phosphatase 2A (PPP2R4), PTPA (gene 5524)
In words: LTEA_HepaRG_PPP2R4: Life Technologies and Expression Analysis (LTEA) Assay for Protein phosphatase 2A (PPP2R4) using HepaRG (AID 2283522). In a few lines:
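Readout is PPP2R4 transcript level by microfluidic qRT-PCR after 48 h chemical treatment of human HepaRG liver cells. Concentrations spanned 100 uM downward in half-log steps; gain or loss of signal was fitted relative to DMSO.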

Read-out in test [5]: Phosphatase and tensin (PTEN), PTEN (gene 5728)
The experiment in a line: LTEA_HepaRG_PTEN: Life Technologies and Expression Analysis (LTEA) Assay for Phosphatase and tensin (PTEN) using HepaRG (AID 2283523). A digest of the protocol:
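Read-out is PTEN transcript level by multiplexed TaqMan qRT-PCR after 48 h chemical treatment of human HepaRG cultures in serum-free induction medium. Concentrations spanned 100 uM downward in half-log steps, 0.5% DMSO throughout; activity fitted in both directions against vehicle.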

Read-out in test [6]: solute carrier (SLC22A1), SLC22A1 (gene 6580)
The experiment in a line: LTEA_HepaRG_SLC22A1: Life Technologies and Expression Analysis (LTEA) Assay for solute carrier (SLC22A1) using HepaRG (AID 2283524). In a few lines: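 HepaRG (human liver line), 48 h dosing in serum-free induction medium; 8 conc., half-log down from 100 uM, 0.5% DMSO vehicle, duplicates. Endpoint: SLC22A1 mRNA, qRT-PCR, housekeeping-normalized; gain/loss fit vs DMSO.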

Read-out in test [7]: Pyruvate Dehydrogenase Kinase 4 (PDK4), PDK4 (gene 5166)
In words: LTEA_HepaRG_PDK4: Life Technologies and Expression Analysis (LTEA) Assay for Pyruvate Dehydrogenase Kinase 4 (PDK4) using HepaRG (AID 2283525). In a few lines:
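In this multiplexed human HepaRG expression assay, cells are treated 48 h with test chemicals across an eight-point range starting at 100 uM. PDK4 mRNA changes, normalized to ACTB/GAPDH/POLR2A, are fitted in both directions relative to vehicle.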

Read-out in test [8]: NAD(P)H dehydrogenase [quinone] 1 (NQO1), NQO1 (gene 1728)
The experiment in a line: LTEA_HepaRG_NQO1: Life Technologies and Expression Analysis (LTEA) Assay for NAD(P)H dehydrogenase [quinone] 1 (NQO1) using HepaRG (AID 2283526). In a few lines: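 HepaRG, 48 h post-plating → serum-free induction medium → test chemical 48 h (duplicate, 100 uM top, half-log x8, 0.5% DMSO) → RNA isolation → qRT-PCR, ACTB/GAPDH/POLR2A normalization; bidirectional curve fit vs DMSO baseline.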

Read-out in test [9]: Nuclear factor erythroid 2-related factor 2 (Homo sapiens) (UniProt Q16236)
The experiment in a line: LTEA_HepaRG_NFE2L2: Life Technologies and Expression Analysis (LTEA) Assay for Nuclear factor erythroid 2-related factor 2 (NFE2L2) Transcription Factor using HepaRG (AID 2283527). A digest of the protocol: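 Transcript level of NFE2L2 is the read-out, measured by microfluidic TaqMan qRT-PCR and normalized to three housekeeping genes. Human HepaRG cultures received test chemical for 48 h at up to 100 uM in half-log steps. Gain or loss of signal is fitted relative to 0.5% DMSO.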

Read-out in test [10]: succinate dehydrogenase complex iron sulfur subunit B (SDHB), SDHB (gene 6390)
The experiment in a line: LTEA_HepaRG_SDHB: Life Technologies and Expression Analysis (LTEA) Assay for succinate dehydrogenase complex iron sulfur subunit B (SDHB) using HepaRG (AID 2283528). A digest of the protocol: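 SDHB transcript level read by TaqMan qRT-PCR, housekeeping-normalised (ACTB, GAPDH, POLR2A), after 48 h chemical treatment of plated HepaRG cells; eight concentrations top 100 uM, half-log steps, 0.5% DMSO, duplicates; fitted both directions against DMSO.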

Read-out in test [11]: sulfotransferase 2A1 (SULT2A1), SULT2A1 (gene 6822)
In words: LTEA_HepaRG_SULT2A1: Life Technologies and Expression Analysis (LTEA) Assay for sulfotransferase 2A1 (SULT2A1) using HepaRG (AID 2283531). In a few lines: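 HepaRG human liver cells, 48 h exposure in serum-free induction medium to 8 half-log concentrations topping at 100 µM (0.5% DMSO), duplicate wells. SULT2A1 mRNA measured by TaqMan qRT-PCR, normalized to ACTB/GAPDH/POLR2A; bidirectional fit against DMSO.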

Read-out in test [12]: Transforming Growth Factor (TGFA), TGFA (gene 7039)
In words: LTEA_HepaRG_TGFA: Life Technologies and Expression Analysis (LTEA) Assay for Transforming Growth Factor (TGFA) using HepaRG (AID 2283532). In a few lines:
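HepaRG (human liver line), 48 h exposure, 8 conc. half-log down from 100 uM, 0.5% DMSO vehicle, duplicates; serum-free induction medium. TGFA mRNA by TaqMan qRT-PCR, ACTB/GAPDH/POLR2A normalization; gain/loss fit vs DMSO.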

Read-out in test [13]: Transforming Growth Factor (TGFB1), TGFB1 (gene 7040)
In words: LTEA_HepaRG_TGFB1: Life Technologies and Expression Analysis (LTEA) Assay for Transforming Growth Factor (TGFB1) Transporter using HepaRG (AID 2283533). A digest of the protocol:
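Differentiated HepaRG cells exposed 48 hr in serum-free induction medium to eight half-log concentrations up to 100 uM (0.5% DMSO), duplicate; TGFB1 mRNA by TaqMan qRT-PCR normalised to ACTB, GAPDH, POLR2A; bidirectional fit against DMSO.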

Read-out in a further test: TIMP1, TIMP1 (gene 7076)
In words: LTEA_HepaRG_TIMP1: Life Technologies and Expression Analysis (LTEA) Assay for TIMP1 using HepaRG (AID 2283534).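 Further: TaqMan qRT-PCR signal normalized to ACTB GAPDH and POLR2A housekeeping genes.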 A digest of the protocol:
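Differentiated HepaRG cells exposed 48 h in serum-free induction medium, duplicates, eight half-log concentrations from 100 uM in 0.5% DMSO. TIMP1 mRNA by qRT-PCR normalized to ACTB, GAPDH, POLR2A; bidirectional fitting against DMSO.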

Read-out in test [14]: Tumor necrosis factor receptor 1 (TNFRSF1A), TNFRSF1A (gene 7132)
The experiment in a line: LTEA_HepaRG_TNFRSF1A: Life Technologies and Expression Analysis (LTEA) Assay for Tumor necrosis factor receptor 1 (TNFRSF1A) using HepaRG (AID 2283535). In a few lines: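 Differentiated HepaRG cells in serum-free induction medium, exposed 48 h in duplicate to 8 half-log concentrations up to 100 uM in 0.5% DMSO. TNFRSF1A mRNA by Fluidigm TaqMan qRT-PCR, normalized to ACTB, GAPDH, POLR2A; bidirectional fit.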

Read-out in test [15]: Thyroid Hormone Responsive (THRSP), THRSP (gene 7069)
The experiment in a line: LTEA_HepaRG_THRSP: Life Technologies and Expression Analysis (LTEA) Assay for Thyroid Hormone Responsive (THRSP) using HepaRG (AID 2283536). A digest of the protocol:
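mRNA induction or loss relative to 0.5% DMSO vehicle was fitted bidirectionally across an eight-point curve whose highest exposure was 100 uM. Human HepaRG liver cells received chemicals in duplicate over 48 h before RNA extraction.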

Read-out in test [16]: UDP glucuronosyltransferase (UGT1A1), UGT1A1 (gene 54658)
In words: LTEA_HepaRG_UGT1A1: Life Technologies and Expression Analysis (LTEA) Assay for UDP glucuronosyltransferase (UGT1A1) using HepaRG (AID 2283538). In a few lines: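 Readout is UGT1A1 transcript level by qRT-PCR, normalized to three housekeeping genes, after 48 h chemical treatment of HepaRG cells. Concentrations ran from 100 uM down in half-log steps with 0.5% DMSO, and gain or loss relative to DMSO was fitted.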

Read-out in test [17]: UDP glucuronosyltransferase (UGT1A6), UGT1A6 (gene 54578)
The experiment in a line: LTEA_HepaRG_UGT1A6: Life Technologies and Expression Analysis (LTEA) Assay for UDP glucuronosyltransferase (UGT1A6) using HepaRG (AID 2283539). In a few lines: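 Differentiated HepaRG cells, ~100,000/well, were exposed for 48 h in serum-free induction medium with 0.5% DMSO to 8-point half-log series topping at 100 uM, in duplicate. mRNA measured by Fluidigm TaqMan qRT-PCR, normalized to ACTB, GAPDH and POLR2A.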

Read-out in test [18]: Cellular tumor antigen p53 (Homo sapiens) (UniProt P04637)
The experiment in a line: LTEA_HepaRG_TP53: Life Technologies and Expression Analysis (LTEA) Assay for Tumor Protein P53 (TP53) using HepaRG (AID 2283537). A digest of the protocol: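 TP53 transcript measured by qRT-PCR, normalized to three housekeeping genes, after 48 h treatment of human HepaRG cultures with chemicals from 100 uM downward in half-log steps (0.5% DMSO vehicle, serum-free induction medium). Up- or down-regulation fitted against DMSO.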

Sequence of Nuclear factor NF-kappa-B p105 subunit (Homo sapiens) (P19838 whole entry, looked up): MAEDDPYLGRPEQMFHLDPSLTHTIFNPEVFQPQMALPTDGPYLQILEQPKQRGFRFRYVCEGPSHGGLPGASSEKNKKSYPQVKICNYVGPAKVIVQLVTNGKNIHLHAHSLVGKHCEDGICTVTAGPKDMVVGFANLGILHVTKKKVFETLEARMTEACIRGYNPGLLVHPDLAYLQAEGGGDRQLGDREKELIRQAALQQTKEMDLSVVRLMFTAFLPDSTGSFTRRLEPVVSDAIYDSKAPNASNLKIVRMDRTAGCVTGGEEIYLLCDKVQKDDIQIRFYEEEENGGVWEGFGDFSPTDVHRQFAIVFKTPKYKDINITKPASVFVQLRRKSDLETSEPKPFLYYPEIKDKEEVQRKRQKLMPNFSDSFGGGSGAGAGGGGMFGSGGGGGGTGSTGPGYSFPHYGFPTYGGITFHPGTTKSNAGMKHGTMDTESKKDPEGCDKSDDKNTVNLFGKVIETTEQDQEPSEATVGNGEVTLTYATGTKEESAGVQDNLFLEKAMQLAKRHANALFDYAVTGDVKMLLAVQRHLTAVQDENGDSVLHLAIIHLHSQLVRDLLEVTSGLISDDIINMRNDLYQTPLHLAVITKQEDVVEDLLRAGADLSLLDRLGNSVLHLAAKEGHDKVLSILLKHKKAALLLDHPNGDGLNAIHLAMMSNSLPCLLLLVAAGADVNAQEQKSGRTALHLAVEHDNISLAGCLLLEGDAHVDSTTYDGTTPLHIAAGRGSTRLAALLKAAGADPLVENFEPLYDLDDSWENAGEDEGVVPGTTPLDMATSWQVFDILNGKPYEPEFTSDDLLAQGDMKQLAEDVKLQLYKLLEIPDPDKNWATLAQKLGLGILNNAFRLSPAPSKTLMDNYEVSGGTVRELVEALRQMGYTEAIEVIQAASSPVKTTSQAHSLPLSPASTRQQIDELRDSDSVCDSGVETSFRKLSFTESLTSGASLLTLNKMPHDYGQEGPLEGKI
Sequence of Nuclear factor erythroid 2-related factor 2 (Homo sapiens) (Q16236 whole entry, looked up): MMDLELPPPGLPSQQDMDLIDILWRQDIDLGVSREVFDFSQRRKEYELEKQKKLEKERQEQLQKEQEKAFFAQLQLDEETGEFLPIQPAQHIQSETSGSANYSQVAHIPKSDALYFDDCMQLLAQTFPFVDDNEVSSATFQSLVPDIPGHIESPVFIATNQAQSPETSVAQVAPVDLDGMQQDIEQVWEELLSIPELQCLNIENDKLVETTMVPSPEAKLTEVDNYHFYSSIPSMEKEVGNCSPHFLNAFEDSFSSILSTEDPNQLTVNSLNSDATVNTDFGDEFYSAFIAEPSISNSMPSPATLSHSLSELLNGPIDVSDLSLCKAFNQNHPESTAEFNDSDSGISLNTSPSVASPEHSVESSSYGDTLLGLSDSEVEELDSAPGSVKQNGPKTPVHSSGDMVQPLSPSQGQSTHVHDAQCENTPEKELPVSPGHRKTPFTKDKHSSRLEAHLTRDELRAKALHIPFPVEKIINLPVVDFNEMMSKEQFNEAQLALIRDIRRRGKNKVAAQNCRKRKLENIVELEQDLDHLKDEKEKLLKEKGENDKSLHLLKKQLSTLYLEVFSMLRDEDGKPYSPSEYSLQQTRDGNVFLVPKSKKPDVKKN
Sequence of Cellular tumor antigen p53 (Homo sapiens) (P04637 whole entry, looked up): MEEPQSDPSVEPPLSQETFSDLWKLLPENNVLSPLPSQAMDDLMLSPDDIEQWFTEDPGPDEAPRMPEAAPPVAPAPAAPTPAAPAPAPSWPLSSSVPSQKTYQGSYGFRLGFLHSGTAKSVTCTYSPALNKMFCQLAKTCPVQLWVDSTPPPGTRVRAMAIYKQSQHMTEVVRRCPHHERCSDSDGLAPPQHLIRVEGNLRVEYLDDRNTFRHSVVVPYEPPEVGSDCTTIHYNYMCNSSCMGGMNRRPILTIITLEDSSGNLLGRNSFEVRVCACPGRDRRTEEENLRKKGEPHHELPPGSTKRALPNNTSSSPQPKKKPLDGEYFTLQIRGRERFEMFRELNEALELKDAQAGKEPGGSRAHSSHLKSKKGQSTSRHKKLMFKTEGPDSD

Consider `Clc1cccc(Cl)c1Cl`, for which the outcome with MYC, MYC (gene 4609) was “inactive”; in test [1], “inactive”; in test [2] it was “inactive”; in [3], “inactive”; in test [4] it was “inactive”; in test [5], “inactive”. The call in test [6], in [7], in test [8], in test [9], in test [10] and in test [11] was inactive. In addition, the outcome was “inactive” in test [12]; “inactive” in [13]; “inactive” with TIMP1, TIMP1 (gene 7076); “inactive” in test [14]; “inactive” in [15]; “inactive” in [16]. In test [17], the result was inactive.
Consider `Clc1cccc(Cl)c1`, for which the outcome with MYC, MYC (gene 4609) was “inactive”; in test [1], “inactive”; in [2], “inactive”; in test [3], “inactive”; in test [4], “inactive”; in test [5], “inactive”. In addition, the result in test [6], in test [7], in test [8], in test [9], in test [10] and in test [11] was inactive. Further, the outcome in [12] was “inactive”; in test [13], “inactive”; in the test with TIMP1, TIMP1 (gene 7076) it was “inactive”; in test [14], “inactive”; in [15] it was “inactive”; in test [16] it was “inactive”. Further, the compound was called inactive in [17].
What is called AC50 is the concentration giving half of the maximal activity seen. On to `Oc1c(Cl)cc(Cl)cc1Cl`, for which the outcome with MYC, MYC (gene 4609) was “inactive”; in [1], “inactive”; in [2] it was “inactive”; in [4] it was “inactive”; in test [5], “inactive”; in test [6], “inactive”. Moreover, the compound was classed as inactive in test [7], in [8], in test [10], in test [11], in test [12] and in [13]. In addition, the outcome is “inactive” in the test with TIMP1, TIMP1 (gene 7076); “inactive” in [14]; “inactive” in [15]; “inactive” in test [16]; “inactive” in test [17]. Moreover, the AC50 in [18] is 50 µM (active).
For `Oc1cc(Cl)c(Cl)cc1Cl`, the outcome with MYC, MYC (gene 4609) is “inactive”; in [1], “inactive”; in test [2], “inactive”; in test [3] it was “inactive”; in test [4], “inactive”; in test [5] it was “inactive”. The call in test [6], in [7], in test [8], in [9], in test [10] and in test [11] was inactive. In addition, the outcome in test [12] was “inactive”; in test [13] it was “inactive”; in the test with TIMP1, TIMP1 (gene 7076) it was “inactive”; in [14] it was “inactive”; in test [15], “inactive”; in test [16], “inactive”. Further, the compound was classed as inactive in test [17].
